Measured values from PubChem BioAssay (EPA / NIEHS).
Records with an inconclusive call do not appear. Active and inactive are the calls of the source. The calls were made as follows: active = hit-call score of the fitted dose curve at least 0.9, where 1 is the maximum; inconclusive = response in the unintended direction; inactive = score below 0.9.

Tests used:
[1] = tested on: guinea pig Histamine Receptor (H2), gene 100729734; experiment: NVS_GPCR_gH2: NovaScreen (NVS) G Protein-Coupled Receptor Assay for guinea pig Histamine Receptor (H2) (AID 2283342)
Summary of the method: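 Guinea pig striatal membrane preparation with specific radioligand; bound counts measured by filtration and scintillation 1 h post-dosing, DMSO as baseline. Chemicals passing a 25 uM duplicate screen were titrated to a 50 uM maximum.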

[2] = target: Estrogen receptor (Homo sapiens) (UniProt P03372); experiment: NVS_NR_hER: NovaScreen (NVS) Nuclear Receptor Binding Assay for human Estrogen Receptor (ER) (AID 2283348)
Sequence of Estrogen receptor (Homo sapiens) (P03372 whole entry, looked up, the tested form may be a part): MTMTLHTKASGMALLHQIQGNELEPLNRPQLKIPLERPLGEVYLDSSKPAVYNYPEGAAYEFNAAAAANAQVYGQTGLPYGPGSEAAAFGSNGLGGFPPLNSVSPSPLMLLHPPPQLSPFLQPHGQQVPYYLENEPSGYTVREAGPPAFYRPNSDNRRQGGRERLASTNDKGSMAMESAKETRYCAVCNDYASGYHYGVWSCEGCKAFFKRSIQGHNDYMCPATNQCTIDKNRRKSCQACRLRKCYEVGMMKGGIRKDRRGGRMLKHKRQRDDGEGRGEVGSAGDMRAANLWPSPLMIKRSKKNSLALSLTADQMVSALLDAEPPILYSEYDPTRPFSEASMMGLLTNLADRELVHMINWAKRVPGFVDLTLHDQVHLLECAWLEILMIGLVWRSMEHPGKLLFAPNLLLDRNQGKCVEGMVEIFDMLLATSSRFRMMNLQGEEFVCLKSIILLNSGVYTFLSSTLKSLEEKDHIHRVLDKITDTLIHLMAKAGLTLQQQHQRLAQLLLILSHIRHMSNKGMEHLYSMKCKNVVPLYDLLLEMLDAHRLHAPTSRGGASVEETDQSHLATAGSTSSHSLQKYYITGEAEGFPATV
Summary of the method: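 MCF7-derived receptor extract, radiolabelled ligand, competitive displacement. Read: scintillation counts at 18 h. DMSO = negative control/baseline. Primary 25 uM duplicate; follow-up concentration–response.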

[3] = target: Estrogen receptor (Homo sapiens) (UniProt P03372); experiment: OT_ER_ERaERa_1440: Odyssey Thera (OT) 24-hour HEK293T Protein-Complementation Assay for Estrogen Receptor-alpha/-alpha Homodimer (AID 2283349);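 also: hits raise fluorescence above DMSO for agonists and antagonists alike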
Summary of the method: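 Cells (HEK293T) carrying the fragment-tagged ERα LBD (aa 310-547) pair are treated with chemical for 24 hours. Nuclear and/or cytoplasmic fluorescence is then quantified on a laser scanning cytometer. Activity is scored as signal gain against DMSO.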

[4] = target: Estrogen receptor (Homo sapiens) (UniProt P03372); experiment: OT_ER_ERaERa_0480: Odyssey Thera (OT) 8-hour HEK293T Protein-Complementation Assay for Estrogen Receptor-alpha/-alpha Homodimer (AID 2283351);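 also: rise in fluorescence from reassembled reporter fragments on ERα LBD homodimer in nucleus or whole cell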
Summary of the method: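 Measures ERα LBD (aa 310-547) homodimer complementation in stably transfected HEK293T at 8 h post-dose, with fluorescence intensity quantified on a laser scanning cytometer relative to DMSO controls.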

[5] = target: human Peroxisome Proliferator-activated Receptor alpha (PPARa), PPARA (gene 5465) (UniProt Q07869); experiment: NVS_NR_hPPARa: NovaScreen (NVS) Nuclear Receptor Binding Assay for human Peroxisome Proliferator-activated Receptor alpha (PPARa) (AID 2283359);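 also: activity means loss of TR-FRET signal versus DMSO baseline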
Sequence of human Peroxisome Proliferator-activated Receptor alpha (PPARa), PPARA (gene 5465) (Q07869 whole entry, looked up): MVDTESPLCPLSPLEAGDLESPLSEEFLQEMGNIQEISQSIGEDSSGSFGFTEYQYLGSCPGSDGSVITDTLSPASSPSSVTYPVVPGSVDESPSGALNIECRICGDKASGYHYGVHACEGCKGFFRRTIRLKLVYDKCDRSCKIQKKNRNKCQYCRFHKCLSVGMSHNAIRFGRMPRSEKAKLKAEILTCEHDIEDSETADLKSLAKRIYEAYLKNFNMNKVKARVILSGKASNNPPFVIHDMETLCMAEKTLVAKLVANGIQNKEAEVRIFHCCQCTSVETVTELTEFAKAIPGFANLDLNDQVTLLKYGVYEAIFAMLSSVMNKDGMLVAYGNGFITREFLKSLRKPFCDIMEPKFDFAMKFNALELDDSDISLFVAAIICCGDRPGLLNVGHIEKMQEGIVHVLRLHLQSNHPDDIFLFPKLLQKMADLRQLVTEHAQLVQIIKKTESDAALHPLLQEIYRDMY
Summary of the method: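 TR-FRET signal measured at 1 h post-dosing; loss-of-signal versus DMSO negative control taken as activity. Extracted gene-protein, cell-free format. Initial single-point duplicates at 25 uM, then concentration-response retests.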

[6] = target: human Constitutive Androstane Receptor (CAR), NR1I3 (gene 9970) (UniProt Q14994); experiment: NVS_NR_hCAR_Antagonist: NovaScreen (NVS) Nuclear Receptor Binding Assay for human Constitutive Androstane Receptor Antagonism (CAR) (AID 2283344)
Sequence of human Constitutive Androstane Receptor (CAR), NR1I3 (gene 9970) (Q14994 whole entry, looked up): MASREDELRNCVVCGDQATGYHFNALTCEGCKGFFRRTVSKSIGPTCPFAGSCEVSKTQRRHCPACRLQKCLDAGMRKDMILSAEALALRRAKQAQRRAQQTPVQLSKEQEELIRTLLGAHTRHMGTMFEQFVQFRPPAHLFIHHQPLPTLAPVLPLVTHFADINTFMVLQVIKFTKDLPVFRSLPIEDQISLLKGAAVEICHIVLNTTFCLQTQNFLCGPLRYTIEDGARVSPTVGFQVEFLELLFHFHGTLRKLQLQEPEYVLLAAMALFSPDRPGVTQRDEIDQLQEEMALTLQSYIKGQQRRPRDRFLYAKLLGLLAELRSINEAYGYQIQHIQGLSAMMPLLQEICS
Summary of the method: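 Single 25 uM duplicate primary screen, with concentration-series follow-up on actives. Cell-free binding format run in antagonist mode, TR-FRET signal taken 1 h post-dose; activity is signal loss relative to DMSO.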

[7] = target: chimpanzee Androgen Receptor (AR), AR (gene 747460) (UniProt O97775); experiment: NVS_NR_cAR: NovaScreen (NVS) Nuclear Receptor Binding Assay for chimpanzee Androgen Receptor (AR) (AID 2283346);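 also: radioligand displacement from AR measured by scintillation counting in a cell-free assay; a loss of bound radioligand signal versus DMSO counts as binding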
Sequence of chimpanzee Androgen Receptor (AR), AR (gene 747460) (O97775 whole entry, looked up): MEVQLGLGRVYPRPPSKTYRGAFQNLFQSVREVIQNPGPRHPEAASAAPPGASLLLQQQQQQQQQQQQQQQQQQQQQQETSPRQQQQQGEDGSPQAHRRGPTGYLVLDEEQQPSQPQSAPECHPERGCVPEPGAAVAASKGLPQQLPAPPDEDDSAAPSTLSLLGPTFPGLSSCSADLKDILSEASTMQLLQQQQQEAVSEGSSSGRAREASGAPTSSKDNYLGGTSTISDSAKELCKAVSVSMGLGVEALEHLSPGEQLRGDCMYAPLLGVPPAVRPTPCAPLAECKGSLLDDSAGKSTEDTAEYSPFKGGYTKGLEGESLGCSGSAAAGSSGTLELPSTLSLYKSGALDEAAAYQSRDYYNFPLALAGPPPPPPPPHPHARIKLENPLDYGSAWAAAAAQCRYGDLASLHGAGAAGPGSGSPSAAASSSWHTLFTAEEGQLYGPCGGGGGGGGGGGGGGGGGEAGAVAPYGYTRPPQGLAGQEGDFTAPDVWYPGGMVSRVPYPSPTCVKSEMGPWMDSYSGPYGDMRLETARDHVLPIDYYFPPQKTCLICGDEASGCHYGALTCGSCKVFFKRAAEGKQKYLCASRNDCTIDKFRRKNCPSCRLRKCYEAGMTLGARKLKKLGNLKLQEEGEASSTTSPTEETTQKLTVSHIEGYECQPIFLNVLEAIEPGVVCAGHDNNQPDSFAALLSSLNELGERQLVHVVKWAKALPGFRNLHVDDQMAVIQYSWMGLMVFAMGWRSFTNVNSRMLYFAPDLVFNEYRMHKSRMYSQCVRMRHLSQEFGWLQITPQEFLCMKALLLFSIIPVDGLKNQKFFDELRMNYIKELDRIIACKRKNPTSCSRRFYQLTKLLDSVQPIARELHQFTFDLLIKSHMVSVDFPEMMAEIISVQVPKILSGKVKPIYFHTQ
Summary of the method: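 Radioligand binding to chimpanzee AR expressed in Sf9/Sf21 cells, cell-free, measured 72 h after dosing by lysate-based scintillation counting. Loss of signal vs DMSO; initial duplicate screen at 25 uM, actives retested in concentration series.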

[8] = target: Bile acid receptor (Homo sapiens) (UniProt Q96RI1); experiment: NVS_NR_hFXR_Antagonist: NovaScreen (NVS) Nuclear Receptor Binding Assay for human Farnesoid X Receptor Antagonism (FXR) (AID 2283350)
Summary of the method: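 Antagonist-format time-resolved FRET binding assay with extracted human receptor protein, read 1 hour after compound addition. Compounds first screened at 25 uM in duplicate, then actives tested in concentration series, with loss of signal relative to DMSO.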

[9] = target: T1, Estrogen receptor (Homo sapiens) + Estrogen receptor beta (Homo sapiens) (UniProt P03372+Q92731); experiment: OT_ER_ERaERb_1440: Odyssey Thera (OT) 24-hour HEK293T Protein-Complementation Assay for Estrogen Receptor-alpha/-beta Homodimer (AID 2283356);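 also: heteromer of ER alpha and ER beta binding domains; hits raise reporter fluorescence and both agonists and antagonists give an increase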
T1 sequence (P03372 whole entry, looked up, the tested form may be a part): as the sequence (P03372 whole entry, looked up, the tested form may be a part) above
T1 sequence (Q92731 whole entry, looked up, the tested form may be a part): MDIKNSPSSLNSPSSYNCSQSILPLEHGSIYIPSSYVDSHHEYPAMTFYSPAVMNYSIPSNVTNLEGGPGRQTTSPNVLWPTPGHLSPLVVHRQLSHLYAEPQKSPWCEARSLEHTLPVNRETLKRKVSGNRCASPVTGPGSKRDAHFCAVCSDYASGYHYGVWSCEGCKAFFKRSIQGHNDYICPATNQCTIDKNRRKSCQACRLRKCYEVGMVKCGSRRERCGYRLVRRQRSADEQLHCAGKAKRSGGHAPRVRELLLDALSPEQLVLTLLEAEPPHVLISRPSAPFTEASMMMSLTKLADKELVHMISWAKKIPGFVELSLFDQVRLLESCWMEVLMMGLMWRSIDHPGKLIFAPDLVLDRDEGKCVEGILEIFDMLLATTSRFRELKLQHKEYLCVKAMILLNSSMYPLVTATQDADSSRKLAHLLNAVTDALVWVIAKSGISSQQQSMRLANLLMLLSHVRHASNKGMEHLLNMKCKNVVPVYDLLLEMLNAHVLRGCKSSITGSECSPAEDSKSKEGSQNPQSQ
Summary of the method: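 HEK293T cells stably expressing a PCA pair of ERα LBD (aa 310-547) and ERβ LBD (aa 263-489) were dosed for 24 h. Fluorescence intensity increase versus DMSO vehicle was fitted as gain-of-signal.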

PGR (gene 5241) = PGR (gene 5241) (UniProt P06401); experiment: NVS_NR_hPR: NovaScreen (NVS) Nuclear Receptor Binding Assay for human Progestron Receptor (PR) (AID 2283360);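 also: active means loss of bound radioligand signal versus DMSO baseline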
Summary of the method: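 Cell-free radioligand binding using receptor protein extracted from T47D cells, read by scintillation counting 18 hours after dosing. Loss of signal relative to DMSO baseline indicates displacement; primary screen single concentration 25 uM in duplicate, actives followed in concentration series.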

[10] = target: Estrogen receptor beta (Homo sapiens) (UniProt Q92731); experiment: OT_ER_ERbERb_0480: Odyssey Thera (OT) 8-hour HEK293T Protein-Complementation Assay for Estrogen Receptor-beta/-beta Homodimer (AID 2283357);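 also: active means signal gain over DMSO baseline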
Sequence of Estrogen receptor beta (Homo sapiens) (Q92731 whole entry, looked up, the tested form may be a part): as above
Summary of the method: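 Homodimerization of ER-beta LBD measured by protein-fragment complementation in HEK293T; 8 h dosing; fixed, Draq5 counterstain; fluorescence intensity gain over DMSO baseline, positive fitting direction; laser scanning cytometry.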

[11] = target: Androgen Receptor/SRC-1 Co-activator, AR (gene 367) (UniProt P10275); experiment: OT_AR_ARSRC1_0960: Odyssey Thera (OT) 16-hour HEK293T Protein-Complementation Assay for Androgen Receptor/SRC-1 Co-activator (AID 2283353);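 also: actives raise the signal above DMSO so potency reflects increased AR and SRC-1 complex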
Sequence of Androgen Receptor/SRC-1 Co-activator, AR (gene 367) (P10275 whole entry, looked up, the tested form may be a part): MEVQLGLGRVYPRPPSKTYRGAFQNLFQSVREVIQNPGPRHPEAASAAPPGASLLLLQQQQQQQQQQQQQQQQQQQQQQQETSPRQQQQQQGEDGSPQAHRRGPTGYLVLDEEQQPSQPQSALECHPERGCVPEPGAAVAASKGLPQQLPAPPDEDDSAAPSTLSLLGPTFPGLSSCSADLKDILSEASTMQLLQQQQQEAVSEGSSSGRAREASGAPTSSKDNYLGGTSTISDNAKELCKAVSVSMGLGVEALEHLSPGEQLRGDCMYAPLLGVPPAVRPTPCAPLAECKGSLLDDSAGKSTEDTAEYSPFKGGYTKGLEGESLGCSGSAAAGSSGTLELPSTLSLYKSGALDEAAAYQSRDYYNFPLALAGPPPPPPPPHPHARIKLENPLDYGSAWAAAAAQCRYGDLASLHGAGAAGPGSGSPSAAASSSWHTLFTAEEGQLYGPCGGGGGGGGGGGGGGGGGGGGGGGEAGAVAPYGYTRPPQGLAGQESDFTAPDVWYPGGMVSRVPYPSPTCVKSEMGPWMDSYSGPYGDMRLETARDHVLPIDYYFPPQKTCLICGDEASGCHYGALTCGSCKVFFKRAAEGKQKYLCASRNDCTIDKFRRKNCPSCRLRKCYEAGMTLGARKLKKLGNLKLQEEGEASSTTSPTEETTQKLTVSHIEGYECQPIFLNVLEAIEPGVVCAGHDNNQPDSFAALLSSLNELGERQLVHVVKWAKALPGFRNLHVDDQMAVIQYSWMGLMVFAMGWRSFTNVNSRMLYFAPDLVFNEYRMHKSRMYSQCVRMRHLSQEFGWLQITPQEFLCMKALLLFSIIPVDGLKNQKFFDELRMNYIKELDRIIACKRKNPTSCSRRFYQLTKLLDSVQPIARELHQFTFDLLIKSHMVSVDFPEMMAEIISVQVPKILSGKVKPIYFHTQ
Summary of the method: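 Sixteen-hour cell assay: Venus halves fused to AR and SRC-1 in HEK293T report binding. Images at 488/635 nm give an N/C ratio in the 488 nm channel over ≥400 cells, analysed as signal increase over DMSO.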

[12] = target: Androgen Receptor/SRC-1 Co-activator, AR (gene 367) (UniProt P10275); experiment: OT_AR_ARSRC1_0480: Odyssey Thera (OT) 8-hour HEK293T Protein-Complementation Assay for Androgen Receptor/SRC-1 Co-activator (AID 2283354);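 also: hits raise the complementation signal above DMSO so AC50 marks enhancers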
Summary of the method: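 Split-Venus PCA, stable HEK293T, AR/SRC-1 fusions; 8 h exposure. Readout: 488nm N/C fluorescence ratio, ≥400 cells/image; fitted upward vs DMSO baseline.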

[13] = target: Retinoic acid receptor alpha (Homo sapiens) (UniProt P10276); experiment: NVS_NR_hRAR_Antagonist: NovaScreen (NVS) Nuclear Receptor Binding Assay for human Retinoic Acid Alpha Receptor Antagonism (RAR) (AID 2283358)
Sequence of Retinoic acid receptor alpha (Homo sapiens) (P10276 whole entry, looked up): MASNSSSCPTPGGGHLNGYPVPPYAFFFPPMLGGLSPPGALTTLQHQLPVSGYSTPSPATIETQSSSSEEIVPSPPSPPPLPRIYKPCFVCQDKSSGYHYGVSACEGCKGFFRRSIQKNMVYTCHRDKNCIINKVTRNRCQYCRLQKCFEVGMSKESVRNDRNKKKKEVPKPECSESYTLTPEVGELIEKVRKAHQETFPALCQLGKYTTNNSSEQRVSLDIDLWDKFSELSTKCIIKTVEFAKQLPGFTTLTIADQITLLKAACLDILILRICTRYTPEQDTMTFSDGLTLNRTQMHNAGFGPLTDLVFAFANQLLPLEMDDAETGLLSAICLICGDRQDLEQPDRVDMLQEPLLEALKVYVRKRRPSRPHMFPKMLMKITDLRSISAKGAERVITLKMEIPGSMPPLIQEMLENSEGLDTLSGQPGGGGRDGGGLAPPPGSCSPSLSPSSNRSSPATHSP
Summary of the method: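 Read-out: time-resolved FRET binding signal, 2 h post-dose, cell-free extracted protein. Antagonism scored as signal loss versus DMSO negative control. Primary single-concentration screen at 25 uM in duplicate; concentration series for actives.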

[14] = target: rat Glycine Receptor, Strychnine-sensitive (GlyRStrySens), Glra1 (gene 25674) (UniProt P07727); experiment: NVS_LGIC_rGlyRStrySens: NovaScreen (NVS) Ligand-Gated Ion Channel Assay for rat Glycine Receptor, Strychnine-sensitive (GlyRStrySens) (AID 2283341)
Sequence of rat Glycine Receptor, Strychnine-sensitive (GlyRStrySens), Glra1 (gene 25674) (P07727 whole entry, looked up): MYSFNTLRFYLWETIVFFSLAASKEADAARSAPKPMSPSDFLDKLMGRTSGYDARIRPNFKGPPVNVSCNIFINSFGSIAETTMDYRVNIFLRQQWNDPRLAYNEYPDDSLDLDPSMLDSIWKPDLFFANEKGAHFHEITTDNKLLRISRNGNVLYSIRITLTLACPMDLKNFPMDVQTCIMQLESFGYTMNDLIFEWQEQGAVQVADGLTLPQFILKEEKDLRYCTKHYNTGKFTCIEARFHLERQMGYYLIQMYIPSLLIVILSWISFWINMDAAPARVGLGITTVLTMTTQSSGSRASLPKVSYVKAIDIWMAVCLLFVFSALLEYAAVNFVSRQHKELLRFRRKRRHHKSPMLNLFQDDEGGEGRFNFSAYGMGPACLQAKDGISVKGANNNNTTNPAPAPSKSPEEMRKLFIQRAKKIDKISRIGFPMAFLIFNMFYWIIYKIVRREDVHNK
Summary of the method: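 Radioligand displacement on rat spinal cord membranes, 1 hr, filter scintillation read-out. Single-concentration duplicate screen at 25 uM; chemicals meeting threshold (e.g., 30% inhibition) rerun in concentration-response up to 50 uM. Loss of binding fitted versus DMSO.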

[15] = target: T1, Estrogen receptor (Homo sapiens) + Estrogen receptor beta (Homo sapiens); experiment: OT_ER_ERaERb_0480: Odyssey Thera (OT) 8-hour HEK293T Protein-Complementation Assay for Estrogen Receptor-alpha/-beta Heterodimer (AID 2283352)
Summary of the method: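 HEK293T cells expressing ER-alpha/ER-beta LBD fusions to complementary reporter fragments were dosed with compound for 8 hours. Heterodimer formation was read as increased nuclear (agonist) or nuclear plus cytoplasmic (antagonist) mean fluorescence intensity versus DMSO vehicle.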

[16] = target: bovine Estrogen Receptor (ER), ESR1 (gene 407238) (UniProt P49884); experiment: NVS_NR_bER: NovaScreen (NVS) Nuclear Receptor Binding Assay for bovine Estrogen Receptor (ER) (AID 2283345);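 also: actives lower the bound radioligand count which means they displace the ER ligand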
Summary of the method: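 Cell-free radioligand binding with receptor from bovine uterine membranes, read by scintillation counting 18 h after dosing. Loss of specific binding was scored against DMSO; primary screen at 25 uM in duplicate, actives then run as concentration series.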

[17] = target: Retinoic acid receptor alpha (Homo sapiens) (UniProt P10276); experiment: NVS_NR_hRARa_Agonist: NovaScreen (NVS) Nuclear Receptor Binding Assay for human Retinoic Acid Alpha Receptor Agonism (RAR) (AID 2283361)
Summary of the method: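 TR-FRET signal, 2 h post-dosing; cell-free extracted protein; DMSO = baseline, positive fitting direction; 25 uM single-point duplicate, then concentration series for actives.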

NCBI gene 100848466 = experiment: NVS_NR_bPR: NovaScreen (NVS) Nuclear Receptor Binding Assay for bovine Progextron Receptor (PR) (AID 2283343);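 also: actives lower bound radioligand signal below DMSO meaning displacement of the label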
Summary of the method: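 Scintillation counts of bound radioligand were read 18 hours after chemical addition to membranes extracted from bovine uterus. Displacement was scored as loss of signal relative to DMSO controls. Screening began at 25 uM in duplicate.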

[18] = target: rat Mineralocorticoid Receptor (MR), Nr3c2 (gene 25672) (UniProt P22199); experiment: NVS_NR_rMR: NovaScreen (NVS) Nuclear Receptor Binding Assay for rat Mineralocorticoid Receptor (MR) (AID 2283355)
Summary of the method: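 Radioligand displacement, scintillation readout; tissue source adrenalectomized rat brain supernatant. Read 24 h post-dose. Screened in duplicate at 25 uM, DMSO negative control, controls on every plate; actives re-run in concentration series.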

Measured: AC50

CCOC(=O)COc1ccc2c(c1)CC(NCC(O)c1cccc(Cl)c1)CC2 (centres undefined)
active: [1] 32 µM
inactive: [2] | [3] | [4] | [5]

CC(C)=CCC/C(C)=C\CO
inactive: [6] | [7] | [8]

O=c1[nH]c2ccc(S(=O)CCN3CCC(Cc4ccc(F)cc4)CC3)cc2o1 (centres undefined)
active: [1] 1.21 µM
inactive: [3] | [4] | [9] | PGR (gene 5241)

CCN(C(=O)c1cc(C)cc(OC[C@H](C)Nc2ccncc2)c1)C(C)C
active: [1] 16.9 µM
inactive: [10]

O=C(CCCCCCCCc1cccnc1)N1CCC(C=C(c2ccccc2)c2ccccc2)CC1
inactive: [1] | [12] | [10] | [13]
active: [11] 27.5 µM

COc1ccc(-n2nc(C(F)F)cc2-c2ccc(S(C)=O)cc2)cc1 (centres undefined)
inactive: [14] | [3] | [4]
active: [1] 25 µM

COc1ccc2sc(C(=O)Nc3nnn[nH]3)c(OC(C)C)c2c1
inactive: [7] | [2] | [3] | [4] | [15] | [9] | [10]

CCOC(=O)c1ccc(C2CCC(NC[C@H](O)COc3ccc(O)c(NS(C)(=O)=O)c3)CC2)cc1 (some centres undefined)
inactive: [10] | [5]
active: [1] 9.42 µM

COc1cccc(-c2ccc(/C=C\CN3CCCCCC3)cc2Cl)c1
inactive: [14] | [6] | [16] | [2] | [3] | [8] | [15] | [10] | [5]
active: [1] 12.3 µM | [9] 10.7 µM

CN(C)c1ccc(N=NS(=O)(=O)O)cc1
inactive: [6] | [11] | [12]

CC/C(=C\C(=N/O)C(N)=O)C(C)[N+](=O)[O-] (centres undefined)
inactive: [14] | [16] | [3] | [4] | [9] | [10]

CCOc1cccc(-n2cc(C(=O)N3CCN(c4cc(C(=O)O)c5ccccc5c4)CC3)nc2-c2ccc(C)cc2)c1
inactive: [1] | [12] | [10] | [5]
active: [7] 20.4 µM | [11] 23.9 µM | [17] 16.2 µM

Oc1ccc2c(c1)-c1ccccc1C2
active: NCBI gene 100848466 25 µM | [7] 8.77 µM | [11] 35.1 µM | [12] 50 µM | [10] 12.7 µM | PGR (gene 5241) 9.66 µM
inactive: [18] | [5]
